Reference: the supplement of paper PMC8728848
The entries come from a sample that favours the strongest signals as a whole.

Legend:
Experiment in all cases: glycan array binding signal (z-score within array); higher = stronger binding
Conditions in all cases: glycan notation: IUPAC condensed, linker removed
Fuc(a1-2)Gal = molecular target: Fuc(a1-2)Gal
Procedure, shortened: (§1)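 The Consortium for Functional Glycomics database supplied 3228 glycan arrays, of which those lacking an available protein sequence were dropped. The binding signal, a within-array Z-score, was averaged across arrays of the same protein sequence and across linkers. Negative scores can be read as non-binding.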

[1] = molecular target: Fuc(a1-2)Gal(b1-4)Fuc(a1-3)]GlcNAc(b1-2)Man(a1-3)[Fuc(a1-2)Gal(b1-4)[Fuc(a1-3)]GlcNAc(b1-2)Man(a1-6)]Man(b1-4)GlcNAc(b1-4)GlcNAc
Procedure, shortened: as §1

[2] = molecular target: Fuc(a1-2)Gal(b1-4)[Fuc(a1-3)]GlcNAc
Procedure, shortened: as §1

[3] = molecular target: Fuc(a1-2)[Gal(a1-3)]Gal(b1-3)GalNAc
Procedure, shortened: as §1

[4] = molecular target: Fuc(a1-2)[Gal(a1-3)]Gal(b1-3)GlcNAc(b1-2)Man(a1-3)[Fuc(a1-2)[Gal(a1-3)]Gal(b1-3)GlcNAc(b1-2)Man(a1-6)]Man(b1-4)GlcNAc(b1-4)GlcNAc
Procedure, shortened: as §1

[5] = molecular target: Fuc(a1-2)[Gal(a1-3)]Gal(b1-4)[Fuc(a1-3)]Glc
Procedure, shortened: as §1

[6] = molecular target: Fuc(a1-2)[GalNAc(a1-3)]Gal(b1-3)GalNAc(b1-3)Gal(a1-4)Gal(b1-4)Glc
Procedure, shortened: as §1

[7] = molecular target: Fuc(a1-2)[GalNAc(a1-3)]Gal(b1-4)Glc
Procedure, shortened: as §1

[8] = molecular target: Fuc(a1-2)[GalNAc(b1-3)]Gal
Procedure, shortened: as §1

[9] = molecular target: Fuc(a1-3)[Gal(b1-4)]GlcNAc(b1-2)Man(a1-3)[Fuc(a1-3)[Gal(b1-4)]GlcNAc(b1-2)Man(a1-6)]Man(b1-4)GlcNAc(b1-4)[Fuc(a1-6)]GlcNAc
Procedure, shortened: as §1

[10] = molecular target: Fuc(a1-3)[GalNAc(b1-4)]GlcNAc
Procedure, shortened: as §1

[11] = molecular target: Gal(a1-3)Gal(b1-3)GlcNAc(b1-6)GalNAc
Procedure, shortened: as §1

[12] = molecular target: Gal(a1-3)Gal(b1-4)GlcNAc(b1-2)Man(a1-3)[Gal(a1-3)Gal(b1-4)GlcNAc(b1-2)Man(a1-6)]Man(b1-4)GlcNAc(b1-4)GlcNAc
Procedure, shortened: as §1

[13] = molecular target: Gal(b1-4)GlcNAc(a1-6)Gal(b1-4)GlcNAc
Procedure, shortened: as §1

[14] = molecular target: Gal(b1-4)GlcNAc(b1-2)Man(a1-3)[Gal(b1-4)GlcNAc(b1-2)Man(a1-6)]Man(b1-4)GlcNAc(b1-4)GlcNAc
Procedure, shortened: as §1

[15] = molecular target: Gal(b1-4)GlcNAc(b1-2)[Gal(b1-4)GlcNAc(b1-4)]Man(a1-3)[GlcNAc(b1-4)][Gal(b1-4)GlcNAc(b1-2)[Gal(b1-4)GlcNAc(b1-6)]Man(a1-6)]Man(b1-4)GlcNAc(b1-4)GlcNAc
Procedure, shortened: as §1

[16] = molecular target: Gal(b1-4)GlcNAc(b1-2)[Gal(b1-4)GlcNAc(b1-6)]Man(a1-6)[Gal(b1-4)GlcNAc(b1-2)Man(a1-3)]Man(b1-4)GlcNAc(b1-4)GlcNAc
Procedure, shortened: as §1

[17] = molecular target: Gal(b1-4)GlcNAc(b1-3)Gal(b1-4)GlcNAc(b1-2)Man(a1-3)[Gal(b1-4)GlcNAc(b1-3)Gal(b1-4)GlcNAc(b1-2)Man(a1-6)]Man(b1-4)GlcNAc(b1-4)[Fuc(a1-6)]GlcNAc
Procedure, shortened: as §1

[18] = molecular target: Gal(b1-4)GlcNAc(b1-3)Gal(b1-4)GlcNAc(b1-2)[Gal(b1-4)GlcNAc(b1-3)Gal(b1-4)GlcNAc(b1-6)]Man(a1-6)[Gal(b1-4)GlcNAc(b1-3)Gal(b1-4)GlcNAc(b1-2)Man(a1-3)]Man(b1-4)GlcNAc(b1-4)GlcNAc
Procedure, shortened: as §1

[19] = molecular target: Gal(b1-4)GlcNAc(b1-3)Gal(b1-4)GlcNAc(b1-3)Gal(b1-4)GlcNAc(b1-3)Gal(b1-4)GlcNAc(b1-2)Man(a1-3)[Gal(b1-4)GlcNAc(b1-3)Gal(b1-4)GlcNAc(b1-3)Gal(b1-4)GlcNAc(b1-3)Gal(b1-4)GlcNAc(b1-2)Man(a1-6)]Man(b1-4)GlcNAc(b1-4)[Fuc(a1-6)]GlcNAc
Procedure, shortened: as §1

[20] = molecular target: Gal(b1-4)GlcNAc(b1-3)Gal(b1-4)GlcNAc(b1-3)Gal(b1-4)GlcNAc(b1-3)Gal(b1-4)GlcNAc(b1-2)[Gal(b1-4)GlcNAc(b1-3)Gal(b1-4)GlcNAc(b1-3)Gal(b1-4)GlcNAc(b1-3)Gal(b1-4)GlcNAc(b1-6)]Man(a1-6)[Gal(b1-4)GlcNAc(b1-3)Gal(b1-4)GlcNAc(b1-3)Gal(b1-4)GlcNAc(b1-3)Gal(b1-4)GlcNAc(b1-2)Man(a1-3)]Man(b1-4)GlcNAc(b1-4)[Fuc(a1-6)]GlcNAc
Procedure, shortened: as §1

[21] = molecular target: Gal(b1-4)GlcNAc(b1-3)Gal(b1-4)GlcNAc(b1-3)Gal(b1-4)GlcNAc(b1-3)Gal(b1-4)GlcNAc(b1-3)Gal(b1-4)GlcNAc(b1-3)Gal(b1-4)GlcNAc(b1-2)Man(a1-3)[Gal(b1-4)GlcNAc(b1-3)Gal(b1-4)GlcNAc(b1-3)Gal(b1-4)GlcNAc(b1-3)Gal(b1-4)GlcNAc(b1-3)Gal(b1-4)GlcNAc(b1-3)Gal(b1-4)GlcNAc(b1-2)Man(a1-6)]Man(b1-4)GlcNAc(b1-4)GlcNAc
Procedure, shortened: as §1

[22] = molecular target: Gal3S(b1-4)[Fuc(a1-3)]GlcNAc6S
Procedure, shortened: as §1

[23] = molecular target: GalNAc(b1-4)GlcNAc(b1-3)GalNAc(b1-4)GlcNAc
Procedure, shortened: as §1

GalNAc4S6S(b1-4)GlcNAc = molecular target: GalNAc4S6S(b1-4)GlcNAc
Procedure, shortened: as §1

GlcA(b1-3)Gal = molecular target: GlcA(b1-3)Gal
Procedure, shortened: as §1

[24] = molecular target: GlcNAc(b1-2)[GlcNAc(b1-4)]Man(a1-3)[GlcNAc(b1-2)Man(a1-6)]Man(b1-4)GlcNAc(b1-4)GlcNAc
Procedure, shortened: as §1

GlcNAc(b1-3)Gal(b1-4)Glc = molecular target: GlcNAc(b1-3)Gal(b1-4)Glc
Procedure, shortened: as §1

[25] = molecular target: GlcNAc(b1-3)Gal(b1-4)GlcNAc(b1-3)Gal(b1-4)GlcNAc(b1-2)Man(a1-3)[GlcNAc(b1-3)Gal(b1-4)GlcNAc(b1-3)Gal(b1-4)GlcNAc(b1-2)Man(a1-6)]Man(b1-4)GlcNAc(b1-4)GlcNAc
Procedure, shortened: as §1

MurNAc(b1-4)GlcNAc = molecular target: MurNAc(b1-4)GlcNAc
Procedure, shortened: as §1

Neu5Ac(a2-3)Gal = molecular target: Neu5Ac(a2-3)Gal
Procedure, shortened: as §1

[26] = molecular target: Neu5Ac(a2-3)Gal(b1-3)GalNAc(b1-4)[Neu5Ac(a2-8)Neu5Ac(a2-3)]Gal(b1-4)Glc
Procedure, shortened: as §1

[27] = molecular target: Neu5Ac(a2-3)Gal(b1-3)GlcNAc(b1-2)Man
Procedure, shortened: as §1

[28] = molecular target: Neu5Ac(a2-3)Gal(b1-4)GlcNAc(b1-2)Man(a1-3)[GlcNAc(b1-4)][Neu5Ac(a2-3)Gal(b1-4)GlcNAc(b1-2)Man(a1-6)]Man(b1-4)GlcNAc(b1-4)GlcNAc
Procedure, shortened: as §1

[29] = molecular target: Neu5Ac(a2-3)Gal(b1-4)GlcNAc(b1-3)Gal(b1-4)GlcNAc
Procedure, shortened: as §1

[30] = molecular target: Neu5Ac(a2-3)Gal(b1-4)GlcNAc(b1-3)Gal(b1-4)[Fuc(a1-3)]GlcNAc
Procedure, shortened: as §1

[31] = molecular target: Neu5Ac(a2-3)Gal(b1-4)GlcNAc(b1-6)[Neu5Ac(a2-3)Gal(b1-3)]GalNAc
Procedure, shortened: as §1

[32] = molecular target: Neu5Ac(a2-3)Gal(b1-4)GlcNAc6S
Procedure, shortened: as §1

[33] = molecular target: Neu5Ac(a2-3)Gal(b1-4)[Fuc(a1-3)]GlcNAc(b1-6)[Gal(b1-3)]GalNAc
Procedure, shortened: as §1

[34] = molecular target: Neu5Ac(a2-6)GalNAc(b1-4)GlcNAc
Procedure, shortened: as §1

[35] = molecular target: Neu5Ac(a2-6)GlcNAc(b1-4)GlcNAc
Procedure, shortened: as §1

[36] = molecular target: Neu5Ac(a2-8)Neu5Ac(a2-8)Neu5Ac
Procedure, shortened: as §1

[37] = molecular target: Neu5Gc(a2-3)Gal(b1-4)[Fuc(a1-3)]GlcNAc
Procedure, shortened: as §1

B1: HA-11100 (Pseudomonas aeruginosa), Q02G51_PSEAB (protein)
chain: QFNPNEIKISQQGKTTLIDQSTQRAIINWKGFDVSADEAVRFNQPGVTSSTLNRVTAGQESVIAGRISAPGQVIIYNSNGVVFSGSAKVDVGSLITTTANISDEHFRQGKLIFDQPGNPDARIVNDGSISVAEKGLAAFVAPSVANNGVINARLGTVAMAAGNAATIDLYG
With B1 the “glycan array binding signal (z-score)” value (Fuc(a1-2)Gal) was -0.09, the “glycan array binding signal (z-score)” value [1] was 3.58 and the “glycan array binding signal (z-score)” value [2] was -0.134. The “glycan array binding signal (z-score)” value [3] was -0.312, the “glycan array binding signal (z-score)” value [4] was 7.81 and the “glycan array binding signal (z-score)” value [5] was 0.052. The “glycan array binding signal (z-score)” value [6] was 0.044, the “glycan array binding signal (z-score)” value [7] was -0.174 and the “glycan array binding signal (z-score)” value [8] was -0.384. For the same binder, the “glycan array binding signal (z-score)” value [9] was 3.33, the “glycan array binding signal (z-score)” value [10] was -0.403 and the “glycan array binding signal (z-score)” value [11] was -0.463. For the same binder, the “glycan array binding signal (z-score)” value [12] was 3.53, the “glycan array binding signal (z-score)” value [13] was -0.29 and the “glycan array binding signal (z-score)” value [14] was -0.512. The “glycan array binding signal (z-score)” value [15] was 3.28, the “glycan array binding signal (z-score)” value [16] was 7.59 and the “glycan array binding signal (z-score)” value [17] was 10.5. For the same binder, the “glycan array binding signal (z-score)” value [18] was 5.77, the “glycan array binding signal (z-score)” value [19] was 2.99 and the “glycan array binding signal (z-score)” value [20] was 3.24. For the same binder, the “glycan array binding signal (z-score)” value [21] was 1.87, the “glycan array binding signal (z-score)” value [22] was -0.451 and the “glycan array binding signal (z-score)” value [23] was 0.008. The “glycan array binding signal (z-score)” value (GalNAc4S6S(b1-4)GlcNAc) was -0.38, the “glycan array binding signal (z-score)” value (GlcA(b1-3)Gal) was -0.243 and the “glycan array binding signal (z-score)” value [24] was -0.37. The “glycan array binding signal (z-score)” value (GlcNAc(b1-3)Gal(b1-4)Glc) was -0.359, the “glycan array binding signal (z-score)” value [25] was 3.34 and the “glycan array binding signal (z-score)” value (MurNAc(b1-4)GlcNAc) was 0.053. For the same binder, the “glycan array binding signal (z-score)” value (Neu5Ac(a2-3)Gal) was -0.148, the “glycan array binding signal (z-score)” value [26] was -0.214 and the “glycan array binding signal (z-score)” value [27] was -0.402. For the same binder, the “glycan array binding signal (z-score)” value [28] was -0.268, the “glycan array binding signal (z-score)” value [29] was -0.347 and the “glycan array binding signal (z-score)” value [30] was -0.737. For the same binder, the “glycan array binding signal (z-score)” value [31] was -0.222, the “glycan array binding signal (z-score)” value [32] was -0.016 and the “glycan array binding signal (z-score)” value [33] was 4.78. For the same binder, the “glycan array binding signal (z-score)” value [34] was -0.851, the “glycan array binding signal (z-score)” value [35] was -0.421 and the “glycan array binding signal (z-score)” value [36] was -0.333. The “glycan array binding signal (z-score)” value [37] was -0.065.
